# About 79,000 compounds went through this panel and 15% of them were active in at least one assay; those are over-represented in the sample as a whole. Values without a mark were called inactive. Active and inactive are the calls of the source. Cut-off read from the data, not from the text of the source: active = growth inhibition above about 70%; inactive = the rest.
# Experiment: NCI Yeast Anticancer Drug Screen. Data for the rad50 strain (AID 155);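 note: 0% = growth of vehicle-only cultures of the same strain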
# Conditions: S. cerevisiae rad50 strain growth inhibition; at 50.0 µM; active compounds read high
# Procedure, shortened: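 Compounds were tested on a yeast strain with an engineered DNA damage repair alteration; the reported value is growth inhibition normalised to vehicle treatment.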
row,Compound,growth inhibition
1,COc1ccc2c(c1O)-c1cc(O)cc3c1C(C2)N(CCCl)CC3 (stereo not drawn),63.4%
2,N#CCO,-3.7%
3,[Cl][Rh]([Cl])([Cl])[Cl].[NH-]CC[NH-],17.2%
4,O=[N+]([O-])c1ccc(P(=O)(O)O)cc1,-7.5%
5,C=C1OC(OC)CC(N=[N+]=[N-])C1O (stereo not drawn),-14.1%
6,O=C(Nc1ccc(S(=O)(=O)F)cc1)/C(=C\c1ccc([N+](=O)[O-])cc1)c1cccc(Cl)c1,12.4%
7,N.N.N.N.N.NC(=O)[O-].[Co+3].[I-],-14.1%
8,c1ccc(CCN2CCCCC2)nc1,2.55%
9,O=C(c1ccccc1)c1c(CC(O)c2ccccc2)n(C(=O)c2ccccc2)c2ccccc12 (stereo not drawn),10.6%
10,C1CN2CCOC2O1,-12.4%
11,Cc1ccc(NC(=O)CCc2ccc(N3C(N)=NC(N)=NC3(C)C)cc2Cl)cc1S(=O)(=O)F,54.6%
12,CN(C)[C@@H]1C(=O)C(C(N)=O)=C(O)[C@]2(O)C(=O)C3C(=O)c4c(O)ccc(Cl)c4[C@](C)(O)[C@H]3C[C@@H]12 (stereo partly drawn),-6.15%
13,S=[As](c1ccc(-c2ccccc2)cc1)(c1ccc(-c2ccccc2)cc1)c1ccc(-c2ccccc2)cc1,-10.7%
14,CC(C)CCON=O,-11.3%
15,CCOP(=O)(OCC)N1C(C)C1C (stereo not drawn),-0.05%
16,O=C1CN2CCC1CC2,10.3%
17,CCN(CC)C1CCCCC1,19.8%
18,O=C(O)CC(=O)O.[NH-]C1CCCCC1[NH-].[Pt+2] (stereo not drawn),23.7%
19,CCOP(=O)(NCc1ccccc1)c1ccc(N)cc1 (stereo not drawn),6.05%
20,COc1cc2c(cc1O)CCN[C@H]2C,-1.3%

row,Compound,growth inhibition
1,C[Se]c1ncnc2c1c(C#N)cn2C1OC(CO)C(O)C1O (stereo not drawn),0.75%
2,O=C1NN2CCCN=C2c2cnccc21,-12.3%
3,ClCCN(CCCl)c1ccc(C=Nc2ccccc2)cc1,34.5%
4,CCOC(=N)CC(O)C(Cl)(Cl)Cl (stereo not drawn),-2.05%
5,[C-]#[O+].[C-]#[O+].[C-]#[O+].[C-]#[O+].[C-]#[O+].[CH3][Sn]([Cl])[c]1ccccc1.[Mn],91.5% (active)
6,NC(=O)c1cc([N+](=O)[O-])c(N(CCCl)CCCl)c([N+](=O)[O-])c1,13.8%
7,CCC1(CCC(C)C)C(=O)NC(=O)N(c2ccccc2)C1=O (stereo not drawn),1.2%
8,CCOC(=O)c1ccccc1C(=O)OCC,6.25%
9,O=C1Cc2ccccc2C(=O)N1CCN1CCOCC1,4.05%
10,CN(C)c1ccccc1,0.35%
11,Oc1ccccc1C=NCCN=Cc1ccccc1O,-15.2%
12,Cc1ncc(CNC(=O)N(CCCl)N=O)c(N)n1,0.45%
13,CN1C(=O)N(C)C(O)C(Cl)(Cl)C1=O (stereo not drawn),-4.75%
14,Cc1cc(C)c(CCl)cc1CCl,16.2%
15,CCNC(=O)N1CC2CCC(C1)N2C,-1.15%
16,CC1CN1C1c2ccccc2CC1O (stereo not drawn),1.2%
17,O=[N+]([O-])c1c(Cl)cc(Cl)c([N+](=O)[O-])c1Cl,15.6%
18,CC(C)OP(=S)(Oc1ccc(Cl)cc1Cl)OC(C)C,20.9%
19,O=C(COc1ccc(Cl)c(Cl)c1)Nc1ccc[n+](Cc2ccc(S(=O)(=O)F)c(Cl)c2)c1,62%

# Experiment: NCI Yeast Anticancer Drug Screen. Data for the mec2-1 strain (AID 157)
# Conditions: S. cerevisiae mec2-1 strain, at 50.0 µM, active compounds read high
# Procedure, shortened: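 Compounds were applied to mec2-1 yeast cells. Their growth was then compared with that of vehicle-treated cultures to give growth inhibition.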
row,Compound,growth inhibition
1,COc1ccc2c(c1O)-c1cc(O)cc3c1C(C2)N(CCCl)CC3 (stereo not drawn),29.1%
2,N#CCO,11.3%
3,[Cl][Rh]([Cl])([Cl])[Cl].[NH-]CC[NH-],15%
4,O=[N+]([O-])c1ccc(P(=O)(O)O)cc1,-27.7%
5,C=C1OC(OC)CC(N=[N+]=[N-])C1O (stereo not drawn),-2.9%
6,O=C(Nc1ccc(S(=O)(=O)F)cc1)/C(=C\c1ccc([N+](=O)[O-])cc1)c1cccc(Cl)c1,4.3%
7,N.N.N.N.N.NC(=O)[O-].[Co+3].[I-],3.9%
8,c1ccc(CCN2CCCCC2)nc1,-1.8%
9,O=C(c1ccccc1)c1c(CC(O)c2ccccc2)n(C(=O)c2ccccc2)c2ccccc12 (stereo not drawn),-20.1%
10,C1CN2CCOC2O1,15.2%
11,Cc1ccc(NC(=O)CCc2ccc(N3C(N)=NC(N)=NC3(C)C)cc2Cl)cc1S(=O)(=O)F,72.3% (active)
12,CN(C)[C@@H]1C(=O)C(C(N)=O)=C(O)[C@]2(O)C(=O)C3C(=O)c4c(O)ccc(Cl)c4[C@](C)(O)[C@H]3C[C@@H]12 (stereo partly drawn),7.5%
13,S=[As](c1ccc(-c2ccccc2)cc1)(c1ccc(-c2ccccc2)cc1)c1ccc(-c2ccccc2)cc1,-5.55%
14,CC(C)CCON=O,-9.4%
15,CCOP(=O)(OCC)N1C(C)C1C (stereo not drawn),2.8%
16,O=C1CN2CCC1CC2,-47%
17,CCN(CC)C1CCCCC1,16.1%
18,O=C(O)CC(=O)O.[NH-]C1CCCCC1[NH-].[Pt+2] (stereo not drawn),4.35%
19,CCOP(=O)(NCc1ccccc1)c1ccc(N)cc1 (stereo not drawn),-6.45%
20,COc1cc2c(cc1O)CCN[C@H]2C,-25.8%

row,Compound,growth inhibition
1,C[Se]c1ncnc2c1c(C#N)cn2C1OC(CO)C(O)C1O (stereo not drawn),14.3%
2,O=C1NN2CCCN=C2c2cnccc21,4.5%
3,ClCCN(CCCl)c1ccc(C=Nc2ccccc2)cc1,21.1%
4,CCOC(=N)CC(O)C(Cl)(Cl)Cl (stereo not drawn),1.7%
5,[C-]#[O+].[C-]#[O+].[C-]#[O+].[C-]#[O+].[C-]#[O+].[CH3][Sn]([Cl])[c]1ccccc1.[Mn],96.5% (active)
6,NC(=O)c1cc([N+](=O)[O-])c(N(CCCl)CCCl)c([N+](=O)[O-])c1,17.1%
7,CCC1(CCC(C)C)C(=O)NC(=O)N(c2ccccc2)C1=O (stereo not drawn),-1.5%
8,CCOC(=O)c1ccccc1C(=O)OCC,-2.65%
9,O=C1Cc2ccccc2C(=O)N1CCN1CCOCC1,-14.2%
10,CN(C)c1ccccc1,42.1%
11,Oc1ccccc1C=NCCN=Cc1ccccc1O,-11.6%
12,Cc1ncc(CNC(=O)N(CCCl)N=O)c(N)n1,-6.8%
13,CN1C(=O)N(C)C(O)C(Cl)(Cl)C1=O (stereo not drawn),10.1%
14,Cc1cc(C)c(CCl)cc1CCl,-5.75%
15,CCNC(=O)N1CC2CCC(C1)N2C,7.85%
16,CC1CN1C1c2ccccc2CC1O (stereo not drawn),-13.2%
17,O=[N+]([O-])c1c(Cl)cc(Cl)c([N+](=O)[O-])c1Cl,5.25%
18,CC(C)OP(=S)(Oc1ccc(Cl)cc1Cl)OC(C)C,-11.7%
19,O=C(COc1ccc(Cl)c(Cl)c1)Nc1ccc[n+](Cc2ccc(S(=O)(=O)F)c(Cl)c2)c1,94.3% (active)

# From PubChem BioAssay (NCI)
